The values below come from PubChem BioAssay (NCATS).

Assay [1] addresses DNA repair nuclease/redox regulator APEX1 (Homo sapiens) (UniProt P27695). Nature of the assay: qHTS Validation Assay for Inhibitors of the Human Apurinic/apyrimidinic Endonuclease 1 (APE1) (AID 1705;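 further: TAMRA fluorescence gain over two minutes as APE1 cuts a quenched THF abasic duplex; series mostly up to about 57 µM; on the % scale 0 is the no-effect control and ±100 the full control effect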). The procedure, abridged: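 qHTS, 1536-well. APE1 + cpd 15 min RT → 50 nM TAMRA/BHQ-2 THF-abasic dsDNA substrate → kinetic fluorescence, 3 reads/60 s; delta(read3−read1) = reaction progress. No-enzyme buffer = negative control.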

The nature of assay [2]: Counterscreen for APE1 Inhibitors: Fluorescent Dye Displacement Validation Assay (AID 1707).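 Further: plate controls were ThO with dsDNA and no compound for no effect and ThO without dsDNA for full effect.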 The procedure, abridged: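 Reaction mixture of 250 nM Thiazole Orange and 50 nM double-stranded abasic-site DNA was dispensed, compounds were pin-transferred, and fluorescence was read at endpoint (480 nm ex, 540 nm em). Reduced fluorescence indicated dye displacement by DNA binding.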
In general terms: A counterscreen serves to expose hits that act by an unwanted route or on another target.

Assay [3] addresses Endonuclease 4 (Escherichia coli (strain K12)) (UniProt P0A6C1). As to the kind of experiment: Counterscreen for APE1 Inhibitors: qHTS Validation Assay for Inhibitors of Endonuclease IV (AID 1708). Further: on the % scale 0 is the no-effect control and ±100 the full control effect. The method, boiled down: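 Conditions: 2 nM enzyme, 50 nM TAMRA/BHQ-2 substrate, pH 7.5 Tris buffer with 2 mM MgCl2, RT. Compound preincubation 15 min; readout three fluorescence reads 60 s apart, third-minus-first.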

The nature of assay [4]: qHTS for differential inhibitors of proliferation of Plasmodium falciparum line GB4 (AID 1816).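 Further: parasite growth measured after 72 h incubation; 0% = vehicle DMSO and -100% = reference inhibitor.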 The following applies: Potency: Plasmodium falciparum GB4 proliferation inhibition. For orientation: In qHTS, concentration-response curves come from the screen itself.
A short description of assay [5]: qHTS for differential inhibitors of proliferation of Plasmodium falciparum line 3D7 (AID 1876).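 Further: parasite growth measured after three days of culture; 0% = vehicle wells and -100% = reference inhibitor wells.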
Assay [6] can be described thus: qHTS for differential inhibitors of proliferation of Plasmodium falciparum line D10 (AID 1877).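 Further: parasites grown with compound for 72 h before DNA staining; plate controls were vehicle wells for no effect and reference inhibitor wells for full effect.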
A short description of assay [7]: qHTS for differential inhibitors of proliferation of Plasmodium falciparum line Dd2 (AID 1882).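 Further: series mostly up to about 29 µM; plate controls were DMSO vehicle for no effect and 0.29 µM artemisinin for full effect; nearly all actives have a fitted effect of over 65% in size.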 The settings on record: Potency: Plasmodium falciparum Dd2 proliferation inhibition. The method, boiled down: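 SYBR Green DNA fluorescence (ex 485, em 535 nm) after overnight lysis quantifies parasite growth; compound exposure lasted 72 h at 37 C on infected red cells at 2.5% hematocrit, 0.3% parasitemia (final). Artemisinin 0.29 uM and vehicle wells define normalization.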

Assay [8] can be described thus: qHTS for differential inhibitors of proliferation of Plasmodium falciparum line W2 (AID 1883).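 Further: parasites grown with compound for 72 h before lysis and staining; 0% = vehicle wells and -100% = control inhibitor wells.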 The settings on record: Potency: Plasmodium falciparum W2 proliferation inhibition.
A short description of assay [9]: qHTS Assay for Modulators of Human Peripheral Myelin Protein 22 (PMP22) Expression/Activity (AID 1967; active means well fitted curve in the direction sought with a large enough effect in the signal ratio; the % refers to the signal ratio;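 further: 0% = untreated cells and 100% end not stated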). The method, boiled down: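 Luminescence ratio of Pmp22 promoter-driven green luciferase to EF-alpha-driven red luciferase, in engineered mouse MSC80 Schwann cells, served as read-out. Compounds were incubated 24h; untreated cells defined 0% Activity; curves were classified by r2, magnitude and activity.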

The target of assay [10] is Ferritin light chain (Equus caballus) (UniProt P02791). As to the kind of experiment: qHTS Validation Assay for Identification of Novel General Anesthetics (AID 2323). Further: series mostly up to about 77 µM; on the % scale 0 is the no-effect control and ±100 the full control effect. The procedure, abridged:
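Fluorescence at 535 nm (excitation 380 nm) reported loss of 1-AMA binding to horse-spleen apoferritin (10 uM) in PBS with 50% saturated 1-aminoanthracene, after 10 min room-temperature incubation with compound; values from Hill fits of normalized response.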

Assay [11] has as its target ATP-dependent DNA helicase Q1 (Homo sapiens) (UniProt P46063). As to the kind of experiment: qHTS Validation Assay for Inhibitors of RecQ-Like Dna Helicase 1 (RECQ1) (AID 2353).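 Further: plate controls were DMSO vehicle for no effect and enzyme-free control for full effect.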 The procedure, abridged: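 RECQ1T1 50 nM; forked duplex (20 bp + 30-nt ss tails) 200 nM, ATP 2 mM final; pH 8.0, 2 mM MgCl2, 2.5 ug/ml poly(dI-dC); 15 min compound preincubation; discontinuous kinetic read over 2 h at RT.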

Assay [12] is described as follows: Validation screen for inhibitors of Lassa infection (AID 463096; calls by dose curve; further: potency means the concentration at half of the fitted maximal effect).
Assay [13] is described as follows: Quantitative high throughput screen for delayed death inhibitors of the malarial parasite plastid, 96 hour incubation (AID 488745). Further: series mostly up to about 29 µM; on the % scale 0 is the no-effect control and ±100 the full control effect; nearly all actives have a fitted effect of over 70% in size. The method, boiled down: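 Decreased firefly luciferase luminescence indicates inhibited growth of reporter-integrated P. falciparum after two generations (96 h, 37 C, 5% CO2). Infected erythrocytes at 0.1% parasitemia, 2% hematocrit, in Albumax-supplemented RPMI 1640.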

In assay [14] the target is M-phase phosphoprotein 8 (Homo sapiens) (UniProt Q99549). As to the kind of experiment: qHTS Validation Assay for Inhibitors for MPP8 Chromodomain Interactions with Methylated Histone Tails (AID 488949).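 Further: 50 nM MPP8 with 50 nM peptide preformed then compounds added for 30 min; AlphaScreen signal from MPP8 chromodomain bound to biotinylated H3K9me3 peptide; top concentration of the series differs between compounds; on the % scale 0 is the no-effect control and ±100 the full control effect; nearly all actives have a fitted effect of over 55% in size.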 The procedure, abridged:
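50 nM MPP8 + 50 nM b-H3K9me3 peptide, PBS pH 7.4/0.01% Tween-20, 30 min RT; + cpd 30 min RT; + AlphaScreen donor/Ni-chelate acceptor beads 10 ug/mL final, 30 min dark; luminescence read.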

For assay [15], the target named is Transient receptor potential cation channel subfamily V member 1 (Homo sapiens) (UniProt Q8NER1). Nature of the assay: HTS Assay for Compounds that Act as Enhancers of the Vanilloid Receptor 1 (AID 488979). Further: 0% is about no effect. The method, boiled down: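 TRPV1 cells loaded with Fluo-8 calcium dye; compound added and Ca2+ signal (ex 480/em 520 nm) followed 3 min, then capsaicin at EC20 added and read 2 more min to detect enhancement.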

Assay [16] addresses Thyrotropin receptor (Homo sapiens) (UniProt P16473). As to the kind of experiment: qHTS Assay for Antagonists of the Thyroid Stimulating Hormone Receptor (AID 488980). Further: series mostly up to about 58 µM; 0% is about no effect. The procedure, abridged:
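Readout is cAMP by HTRF competition between cellular cAMP and cAMP-d2 for a cryptate-labelled antibody. Antagonism was assessed in TSHR-transfected HEK293 cells stimulated with 4 nM TSH (EC80, final) in the presence of RO 20-1724.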

Assay [17] deals with Thyrotropin-releasing hormone receptor (Homo sapiens) (UniProt P34981). As to the kind of experiment: qHTS for Small Molecule Agonists and Allosteric Enhancers of Human TRH Receptor: Validation Screen for Agonists (AID 493127;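 active means calcium activation more than 3 SD above the typical response in the agonist read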;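 further: intracellular calcium rise by fluo-8 fluorescence before TRH EC20 addition; 0% is about no effect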). The following applies: TRH receptor agonist cell assay; at 2 µM; active compounds read high. The procedure, abridged: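 Compound-evoked intracellular calcium release in fluo-8-loaded TRHR cells, read kinetically on FDSS (Ex 480/Em 530, 1 s/cycle) after 23 nL pintool transfer. Agonist phase preceded 10 nM TRH EC20 addition.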

Assay [18] has as its target Galactokinase (Homo sapiens) (UniProt P51570). As to the kind of experiment: qHTS Validation Assay for Inhibitors of Human Galactokinase (GALK) (AID 493189). Further: 0% is about no effect. The method, boiled down: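 5 nM GALK / 100 uM galactose / 35 uM ATP, 20 mM HEPES pH8.0, 5 mM MgCl2, 60 mM NaCl, 1 mM DTT, 0.01% BSA (final). RT 1 h; Kinase-Glo Plus luminescence.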
A short description of assay [19]: Validation screen for small molecules that induce DNA re-replication in SW480 colon adenocarcinoma cells (AID 504364). Further: 0% is about no effect. The method, boiled down:
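Image-based DNA content read-out: Hoechst stain 40 min, total nuclear fluorescence intensity (ex 405 nm, em 500-530 nm) after 48 h compound exposure of 250 SW480 cells/well at 37 C, 5% CO2, versus DMSO vehicle.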

For assay [20], the target named is Voltage-gated inwardly rectifying potassium channel KCNH2 (Homo sapiens) (UniProt Q12809). Nature of the assay: qHTS Assay for Small Molecule Inhibitors of the Human hERG Channel Activity (AID 588834).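 Further: top concentration of the series differs between compounds; on the % scale 0 is the no-effect control and ±100 the full control effect; lower thallium flux fluorescence means stronger hERG block; nearly all actives have a fitted effect of over 50% in size.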 The procedure, abridged: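 Step 1: BacMam hERG transduction of U2OS, 4 hrs RT. Step 2: overnight 37 °C, plate 2000 cells/well, 4 hr. Step 3: FluxOR load, compound 10 min, stimulate, read fluorescence.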

Assay [21] deals with Rap guanine nucleotide exchange factor 3 (Homo sapiens) (UniProt O95398). As to the kind of experiment: Confirmatory qHTS for agonist of cAMP-regulated guanine nucleotide exchange factor 3 (EPAC1) (AID 1645881).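 Further: EPAC1 catalysed release of BODIPY-GDP from Rap1B seen as fluorescence loss; 100% = effect of cAMP agonist control; nearly all actives have a fitted effect of over 75% in size.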
Assay [22] addresses Rap guanine nucleotide exchange factor 4 (Homo sapiens) (UniProt Q8WZA2). Nature of the assay: Confirmatory qHTS for antagonist of cAMP-regulated guanine nucleotide exchange factor 4 (EPAC2) (AID 1645885). Further: nearly all actives have a fitted effect of over 25% in size. On activity change, negative = inhibition: on the % scale 0 is the no-effect control and ±100 the full control effect.
Assay [23] deals with Rap guanine nucleotide exchange factor 3 (Homo sapiens) (UniProt O95398). As to the kind of experiment: Counterscreen qHTS for antagonist of cAMP-regulated guanine nucleotide exchange factor 3 (EPAC1) (AID 1645888).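 Further: fluorescence loss as bound BODIPY-GDP is released from Rap1B; % of control where 0% means no effect.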 The method, boiled down:
(§1)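 Rap1B–BODIPY-GDP (250 nM) with 50 uM GDP; compounds pin-transferred to 9.74 nM–152 uM final (activator) or from 7.32 nM upwards (inhibitor). Fluorescence Ex/Em 480/540 nm read at 5 and 30 min, then after adding cAMP or buffer, at room temperature.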

Assay [24] shares this target. As to the kind of experiment: Counterscreen qHTS for agonist of cAMP-regulated guanine nucleotide exchange factor 3 (EPAC1) (AID 1645889). Further: % of control where 0% means no effect; nearly all actives have a fitted effect of over 40% in size. The procedure, abridged: as §1
The target in assay [25] is Rap guanine nucleotide exchange factor 4 (Homo sapiens) (UniProt Q8WZA2). As to the kind of experiment: Confirmatory qHTS for agonist of cAMP-regulated guanine nucleotide exchange factor 4 (EPAC2) (AID 1645884).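 Further: nucleotide exchange releases bodipy-GDP from Rap1 and this lowers its fluorescence; on the % scale 0 is the no-effect control and ±100 the full control effect; nearly all actives have a fitted effect of over 65% in size.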
Assay [26] has as its target Tyrosyl-DNA phosphodiesterase 1 (Homo sapiens) (UniProt Q9NUW8). Nature of the assay: Confirmation Assay for Inhibitors of Tyrosyl-DNA Phosphodiesterase (TDP1) (AID 489007). Further: potency means the concentration at half of the fitted maximal effect; nearly all actives have a fitted effect of over 40% in size. The following applies: recombinant human TDP1 enzymatic activity, dose-response. The method, boiled down:
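AlphaScreen assay of tyrosine-FITC cleavage from a biotinylated DNA substrate (15 nM) by E. coli-expressed human Tdp1 (1 nM). Sequence: compound preincubation 15 min, reaction 5 min, bead detection 10 min, all at room temperature. No-enzyme wells give maximum signal.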

Structures are written as SMILES. A number with no mark means an inactive call. Results filed as inconclusive are left out. Active and inactive are the calls of the source. Unless noted, the call rests on the fitted dose curve; in most records, active means well fitted curve in the direction sought with a large enough effect; inconclusive means small, poorly fitted or top-dose-only effect, or another doubt; inactive means no such curve, though single readings can be large; an effect the other way counts as inactive or inconclusive.

Sequence of Rap guanine nucleotide exchange factor 3 (Homo sapiens) (O95398 whole entry, looked up): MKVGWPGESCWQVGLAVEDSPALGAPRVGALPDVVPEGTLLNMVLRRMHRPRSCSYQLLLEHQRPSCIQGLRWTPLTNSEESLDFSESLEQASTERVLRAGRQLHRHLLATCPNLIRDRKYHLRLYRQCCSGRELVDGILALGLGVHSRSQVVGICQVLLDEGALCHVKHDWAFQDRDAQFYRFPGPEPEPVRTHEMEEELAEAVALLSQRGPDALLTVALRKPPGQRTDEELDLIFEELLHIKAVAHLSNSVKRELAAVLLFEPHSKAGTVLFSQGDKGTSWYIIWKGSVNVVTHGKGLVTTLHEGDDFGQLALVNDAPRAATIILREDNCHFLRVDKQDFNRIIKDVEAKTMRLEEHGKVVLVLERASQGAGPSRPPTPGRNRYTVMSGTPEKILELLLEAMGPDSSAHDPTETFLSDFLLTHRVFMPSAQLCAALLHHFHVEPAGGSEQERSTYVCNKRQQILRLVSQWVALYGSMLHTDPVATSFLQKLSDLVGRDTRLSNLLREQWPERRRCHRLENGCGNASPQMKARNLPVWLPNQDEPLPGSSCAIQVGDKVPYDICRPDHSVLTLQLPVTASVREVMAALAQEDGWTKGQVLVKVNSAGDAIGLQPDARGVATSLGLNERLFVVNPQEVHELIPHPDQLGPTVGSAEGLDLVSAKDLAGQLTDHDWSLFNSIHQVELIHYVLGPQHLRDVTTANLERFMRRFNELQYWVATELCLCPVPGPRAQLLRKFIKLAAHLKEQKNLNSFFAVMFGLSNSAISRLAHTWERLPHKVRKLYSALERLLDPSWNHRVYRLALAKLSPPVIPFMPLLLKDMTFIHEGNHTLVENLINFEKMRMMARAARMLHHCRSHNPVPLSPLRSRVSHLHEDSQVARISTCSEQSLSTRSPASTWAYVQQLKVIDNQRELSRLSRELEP
Sequence of Rap guanine nucleotide exchange factor 4 (Homo sapiens) (Q8WZA2 whole entry, looked up): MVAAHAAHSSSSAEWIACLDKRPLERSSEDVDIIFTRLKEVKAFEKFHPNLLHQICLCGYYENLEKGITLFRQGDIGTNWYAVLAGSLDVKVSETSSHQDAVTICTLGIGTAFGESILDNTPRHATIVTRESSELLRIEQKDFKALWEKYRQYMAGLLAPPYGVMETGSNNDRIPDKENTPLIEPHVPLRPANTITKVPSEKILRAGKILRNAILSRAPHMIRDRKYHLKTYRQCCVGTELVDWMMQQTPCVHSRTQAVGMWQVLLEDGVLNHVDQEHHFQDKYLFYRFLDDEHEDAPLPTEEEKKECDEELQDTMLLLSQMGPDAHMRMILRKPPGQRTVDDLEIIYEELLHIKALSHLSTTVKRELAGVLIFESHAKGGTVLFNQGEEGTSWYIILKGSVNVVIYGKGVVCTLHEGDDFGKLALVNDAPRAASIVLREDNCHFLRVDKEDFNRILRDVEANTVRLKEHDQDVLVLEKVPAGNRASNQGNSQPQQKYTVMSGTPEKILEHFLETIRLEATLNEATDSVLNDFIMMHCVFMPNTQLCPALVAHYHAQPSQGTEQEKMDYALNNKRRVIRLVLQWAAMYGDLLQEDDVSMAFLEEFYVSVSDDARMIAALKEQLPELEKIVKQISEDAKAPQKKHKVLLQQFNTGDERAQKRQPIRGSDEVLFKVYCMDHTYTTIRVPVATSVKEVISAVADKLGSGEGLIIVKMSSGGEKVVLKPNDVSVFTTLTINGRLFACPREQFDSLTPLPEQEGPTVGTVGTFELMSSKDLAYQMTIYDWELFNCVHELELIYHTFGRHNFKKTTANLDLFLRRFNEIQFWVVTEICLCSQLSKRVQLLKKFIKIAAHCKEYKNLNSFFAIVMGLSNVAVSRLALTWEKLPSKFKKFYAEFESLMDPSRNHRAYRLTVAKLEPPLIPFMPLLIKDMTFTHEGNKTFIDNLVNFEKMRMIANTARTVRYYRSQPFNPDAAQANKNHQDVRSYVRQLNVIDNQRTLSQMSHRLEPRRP
Sequence of Tyrosyl-DNA phosphodiesterase 1 (Homo sapiens) (Q9NUW8 whole entry, looked up): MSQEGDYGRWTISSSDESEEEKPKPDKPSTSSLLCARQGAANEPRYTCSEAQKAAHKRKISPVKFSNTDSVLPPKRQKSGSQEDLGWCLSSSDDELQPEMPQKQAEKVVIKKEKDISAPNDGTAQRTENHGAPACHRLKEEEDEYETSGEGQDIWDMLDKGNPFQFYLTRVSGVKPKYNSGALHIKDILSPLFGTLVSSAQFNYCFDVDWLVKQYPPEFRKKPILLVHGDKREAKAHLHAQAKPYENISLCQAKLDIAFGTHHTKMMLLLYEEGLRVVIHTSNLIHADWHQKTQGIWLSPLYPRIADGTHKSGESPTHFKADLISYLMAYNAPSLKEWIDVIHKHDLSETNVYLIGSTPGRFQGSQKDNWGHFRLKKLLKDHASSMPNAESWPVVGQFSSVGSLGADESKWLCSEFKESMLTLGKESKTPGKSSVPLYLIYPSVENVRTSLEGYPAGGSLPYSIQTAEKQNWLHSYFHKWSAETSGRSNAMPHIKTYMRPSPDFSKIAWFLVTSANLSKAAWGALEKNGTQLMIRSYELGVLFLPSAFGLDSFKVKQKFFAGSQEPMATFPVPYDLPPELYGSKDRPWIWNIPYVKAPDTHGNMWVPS
Sequence of M-phase phosphoprotein 8 (Homo sapiens) (Q99549 whole entry, looked up): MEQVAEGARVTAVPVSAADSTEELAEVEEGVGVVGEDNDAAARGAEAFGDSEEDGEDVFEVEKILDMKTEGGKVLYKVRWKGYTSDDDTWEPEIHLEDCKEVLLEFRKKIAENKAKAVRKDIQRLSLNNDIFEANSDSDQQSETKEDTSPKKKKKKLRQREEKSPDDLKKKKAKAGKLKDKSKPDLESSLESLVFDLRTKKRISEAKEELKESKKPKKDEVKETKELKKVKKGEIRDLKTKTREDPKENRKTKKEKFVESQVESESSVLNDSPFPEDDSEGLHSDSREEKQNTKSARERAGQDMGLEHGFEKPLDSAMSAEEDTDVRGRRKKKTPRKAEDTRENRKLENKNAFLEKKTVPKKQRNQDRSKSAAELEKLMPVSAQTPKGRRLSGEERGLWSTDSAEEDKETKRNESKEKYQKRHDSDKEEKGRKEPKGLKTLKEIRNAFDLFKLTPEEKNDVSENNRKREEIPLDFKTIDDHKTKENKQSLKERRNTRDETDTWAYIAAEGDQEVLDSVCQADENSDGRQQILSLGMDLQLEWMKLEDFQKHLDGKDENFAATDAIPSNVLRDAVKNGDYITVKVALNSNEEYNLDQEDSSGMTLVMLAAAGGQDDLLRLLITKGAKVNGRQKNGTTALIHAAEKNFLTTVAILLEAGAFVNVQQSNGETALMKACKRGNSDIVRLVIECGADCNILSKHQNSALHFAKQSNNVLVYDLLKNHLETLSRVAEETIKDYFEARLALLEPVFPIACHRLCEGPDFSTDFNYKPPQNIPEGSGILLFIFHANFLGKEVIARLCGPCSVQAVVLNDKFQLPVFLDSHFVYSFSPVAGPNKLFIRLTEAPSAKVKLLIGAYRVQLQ
Sequence of Transient receptor potential cation channel subfamily V member 1 (Homo sapiens) (Q8NER1 whole entry, looked up): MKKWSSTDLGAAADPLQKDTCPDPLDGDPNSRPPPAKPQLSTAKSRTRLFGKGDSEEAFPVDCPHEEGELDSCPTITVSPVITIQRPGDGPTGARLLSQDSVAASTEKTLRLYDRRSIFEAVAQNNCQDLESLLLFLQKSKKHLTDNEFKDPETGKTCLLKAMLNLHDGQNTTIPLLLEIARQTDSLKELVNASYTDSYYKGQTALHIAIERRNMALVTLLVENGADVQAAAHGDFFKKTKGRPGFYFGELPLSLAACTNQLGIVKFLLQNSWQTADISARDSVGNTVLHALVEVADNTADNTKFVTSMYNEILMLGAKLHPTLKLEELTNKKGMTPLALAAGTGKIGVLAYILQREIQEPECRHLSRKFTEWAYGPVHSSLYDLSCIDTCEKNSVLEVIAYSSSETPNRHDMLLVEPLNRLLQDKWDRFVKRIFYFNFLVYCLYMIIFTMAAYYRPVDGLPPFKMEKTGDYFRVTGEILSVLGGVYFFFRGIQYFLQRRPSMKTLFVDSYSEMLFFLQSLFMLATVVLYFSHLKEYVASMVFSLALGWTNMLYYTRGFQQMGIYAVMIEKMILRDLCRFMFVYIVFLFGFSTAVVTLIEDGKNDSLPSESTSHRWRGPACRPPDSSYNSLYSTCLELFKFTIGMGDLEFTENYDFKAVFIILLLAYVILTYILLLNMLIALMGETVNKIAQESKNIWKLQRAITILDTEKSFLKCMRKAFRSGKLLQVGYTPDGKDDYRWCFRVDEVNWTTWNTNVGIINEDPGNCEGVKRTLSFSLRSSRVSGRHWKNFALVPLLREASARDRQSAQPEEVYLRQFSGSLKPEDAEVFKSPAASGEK
Sequence of Thyrotropin-releasing hormone receptor (Homo sapiens) (P34981 whole entry, looked up): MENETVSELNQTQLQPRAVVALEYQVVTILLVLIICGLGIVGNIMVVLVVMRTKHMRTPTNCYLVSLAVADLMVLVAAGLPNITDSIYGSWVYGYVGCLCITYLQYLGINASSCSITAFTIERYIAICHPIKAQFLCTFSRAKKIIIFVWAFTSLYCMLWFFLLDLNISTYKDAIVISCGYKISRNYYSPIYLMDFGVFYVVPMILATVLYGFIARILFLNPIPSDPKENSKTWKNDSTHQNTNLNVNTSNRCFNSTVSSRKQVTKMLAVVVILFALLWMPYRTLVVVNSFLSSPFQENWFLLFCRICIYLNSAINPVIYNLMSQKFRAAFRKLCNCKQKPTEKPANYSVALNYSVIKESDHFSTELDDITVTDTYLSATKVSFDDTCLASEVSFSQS
Sequence of Galactokinase (Homo sapiens) (P51570 whole entry, looked up): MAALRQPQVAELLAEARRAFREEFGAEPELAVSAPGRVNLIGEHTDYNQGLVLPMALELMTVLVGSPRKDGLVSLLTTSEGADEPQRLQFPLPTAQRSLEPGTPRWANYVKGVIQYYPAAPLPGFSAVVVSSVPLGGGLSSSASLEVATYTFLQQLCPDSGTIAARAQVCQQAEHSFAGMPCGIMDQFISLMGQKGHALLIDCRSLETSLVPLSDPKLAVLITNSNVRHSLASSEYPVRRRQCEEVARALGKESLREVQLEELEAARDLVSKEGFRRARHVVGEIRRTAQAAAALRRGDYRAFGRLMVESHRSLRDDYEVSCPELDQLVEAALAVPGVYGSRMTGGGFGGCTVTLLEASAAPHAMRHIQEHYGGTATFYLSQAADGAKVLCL

Take `C[C@@H]1O[C@@H](O[C@H]2C[C@@H](O)[C@]3(CO)[C@H]4[C@H](O)C[C@]5(C)[C@@H]([C@@H]6COC(=O)C6)CC[C@]5(O)[C@@H]4CC[C@]3(O)C2)[C@H](O)[C@H](O)[C@H]1O`: the Potency result in [1], in assay [3], in assay [4], in assay [5], in assay [6] and in [7] was “inactive” throughout. The Potency entry in [8], in assay [10], in assay [13], in assay [14] and in [20] was “inactive” throughout. Besides, the call in assay [2], in [9], in [11], in assay [15], in assay [16] and in [18] was inactive. For the same compound, the result in [19] was inactive. Further, the Potency in assay [12] is 1.58 µM (active). Further, in assay [17], the activation is 1.38%.

In the case of `O=C(c1cc(-c2ccc(Cl)cc2)n(-c2ccc(Cl)cc2Cl)n1)N1CCOCC1`, the Potency entry in assay [21], in assay [22] and in assay [24] was “inactive” in each case. The result in [23] was inactive.

`Cc1ccccc1-c1nc(CN2C(=O)CN=C(c3ccccc3)c3ccccc32)c(C)o1`: the Potency result in assay [21] and in assay [25] was “inactive” each time. Also, the result in assay [23] was inactive.

As for `Cn1cccc1/C=C1\C(=O)NC(=O)N(Cc2ccco2)C1=O`, the Potency in assay [26] is 14.1 µM (active). The Potency result in [21] is “inactive”. The activation in assay [25] was 8.15% [at 17.1 µM, percent relative to cAMP agonist control]; in [24] it was 7.31% [at 30.8 µM]. The activity change, negative = inhibition in assay [22] was -7.91% [at 12.7 µM]; in [23], -2.64% [at 30.8 µM].

As for `Cc1cccc(CN2C(=O)CN=C(c3ccccc3)c3cc(Cl)ccc32)c1`, the Potency entry in assay [25] was “inactive”. For the same compound, the outcome in assay [22] is “inactive [at 12.7 µM]”. The result in assay [23] was inactive.
